# An excerpt weighted towards active compounds, which were near 5.6% of everything screened.
# PHOSPHO1 inh: PHOSPHO1 (human) inhibition; 290,000 tested, 1.1% active; recombinant PHOSPHO1, absorbance phosphatase assay; Q8TCT1; inhibition, % at 13.3 µM; in the data active = inhibition above about 60%
# Target sequence (Q8TCT1 whole entry, looked up): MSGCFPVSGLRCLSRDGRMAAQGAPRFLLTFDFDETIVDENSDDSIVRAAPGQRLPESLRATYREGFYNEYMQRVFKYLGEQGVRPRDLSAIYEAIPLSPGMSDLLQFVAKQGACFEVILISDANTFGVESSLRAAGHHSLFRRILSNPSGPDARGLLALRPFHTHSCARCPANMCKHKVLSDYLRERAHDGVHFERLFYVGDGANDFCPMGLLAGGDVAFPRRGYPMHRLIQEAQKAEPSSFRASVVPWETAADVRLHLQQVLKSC
# H9c2 protect: myocardial damage modulation in H9c2 cells; H9c2 cardiomyocytes, H2O2 injury protection, ATPLite, 2 h; 360,000 tested, 0.63% active; protection from H2O2 cell death, % at 20 µM;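 active = compounds giving at least 50% protection of heart cells from peroxide-induced death in the single-dose screen, raw or plate-pattern-corrected value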;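 note: 0% = DMSO wells with peroxide and 100% = DMSO wells without peroxide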
# M18AAP inhibitor: blocks P. falciparum M18 aspartyl aminopeptidase. 290,000 tested, 1.2% active. AID 1822. inhibition, % at 7.35 µM. recombinant PfM18AAP, H-Glu-NHMec fluorogenic cleavage;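 active = inhibition above the campaign mean inhibition over all tested compounds plus 3 SD, cut at about 28% in these data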;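 note: 0% = plate median of test compound wells and 100% = 2 mM ZnCl2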
# ALR inh: inhibitors of human sulfhydryl oxidase ALR | P55789 | purified ALR, DTT oxidation, H2O2 HRP-luminol luminescence | inhibition, % (concentration not given with the values) | 290,000 tested, 3.8% active | AID 485317;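 active = mean replicate inhibition above about 79%, with every replicate also reaching it, limit read from the data; inconclusive = only one of the two criteria met; inactive = mean below limit and not every replicate reaching it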
# PfGluPho inh: PfG6PD (Plasmodium falciparum) enzyme inhibition | PfGluPho enzyme, NADPH resazurin-diaphorase fluorescence | inhibition, % at 20 µM | 350,000 tested, 0.78% active | AID 504690;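 active = inhibition reaching at least a set limit at 20 µM in the primary screen, cut at about 59% in these data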;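 note: 0% = DMSO wells with substrate and 100% = DMSO wells lacking glucose-6-phosphate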
# Active calls of the source: *; ? = inconclusive; / = no result given.
SMILES,PHOSPHO1 inh,H9c2 protect,M18AAP inhibitor,ALR inh,PfGluPho inh
COc1cccc(C2Nc3ccccc3C(=O)N2O)c1O (stereo unspecified),20,1,1,87*,-15
COc1cc2cc(CN(Cc3cccnc3)C(=O)Nc3ccccc3F)c(=O)[nH]c2cc1OC,36,34,1,-3,-1
CCOC(=O)CC(=O)Nc1nc2ccccc2s1,-8,-2,-9,/,-1
CN1CCN(C(=O)c2cccc(-c3cnc4cnc(-c5ccccc5Oc5ccccc5)cn34)c2)CC1,/,17,/,/,/
Cc1ccc(NC(=O)C2CC(=O)N/C(=N/N=C/c3ccco3)S2)cc1 (stereo unspecified),-3,0,0,-3,-23
CC1CCN(C(=O)Cn2nnc(-c3ccc([N+](=O)[O-])cc3)n2)CC1,20,1,1,-14,-2
Oc1ccc(/C=N/Nc2ccc(C(F)(F)F)cn2)cc1,-21,-24,1,97*,25
CCOC(=O)C1CCN(C(=O)CS(=O)Cc2nc(-c3ccc(C)cc3)oc2C)CC1 (stereo unspecified),11,-1,-5,100*,8
CCOc1ccc(C(C(=O)NC2CCCC2)N(C(=O)c2snc(C(N)=O)c2N)c2cccc(O)c2)cc1 (stereo unspecified),24,81*,14,/,13
COCCNC(=O)/C(C#N)=C/c1c(N2CCN(C)CC2)nc2ccccn2c1=O,28,5,6,-1,-7
CC(C)C1Cc2c(C#N)c(N)sc(=S)c2CO1 (stereo unspecified),89*,1,-6,44,31
CN1/C(=C\C(=O)c2cccnc2)Sc2ccccc21,-20,-10,20,-3,26
Cc1ccc2nc(SCC(=O)c3cc(C)n(C)c3C)[nH]c2c1,71*,3,2,?,-10
O=C(CN1CCN(Cc2ccccc2)CC1)Nc1ccc([N+](=O)[O-])cc1C(=O)Nc1ccccc1F,1,51*,-11,-13,4
Cc1ccc(NC(=O)CSc2nnc(-c3cnccn3)n2Cc2ccco2)cc1,-7,-1,-15,7,-21
Nc1nc2ccc(C(=O)Nc3ccccc3)cc2s1,10,-3,1,98*,10
COC(=O)c1ccc(NC(=O)CN2C(=O)CSC2=O)cc1,-10,1,3,/,2
COc1cc(/C=N/NC(=O)c2ccccc2O)ccc1OC(=O)CC1SC(=O)NC1=O (stereo unspecified),16,-4,16,88*,-7
Cc1c(N=Cc2cc(Br)cc(Br)c2O)cccc1C(=O)O,-14,62*,34*,98*,18
S=c1[nH]c(-c2ccc(Br)cc2)cn1CCc1ccccc1,-17,-3,0,-28,6
CCN(C(=O)CSc1nc2ccccc2o1)c1c(N)n(Cc2ccccc2)c(=O)[nH]c1=O,/,1,/,-13,-3
COC(=O)N=Nc1c(O)[nH]c2ccc(Br)cc12,33,4,5,3,-14
COc1ccc(Br)cc1C(=O)Nc1ccc(C(=O)O)cc1,20,2,1,-2,-1
CCOc1ccc2nc(N3CCCCCC3)sc2c1,-8,-7,-1,90*,17
Cc1[nH]nc2c1-c1nc3ccccc3nc1C(C)(C)C2,4,-4,-13,99*,10
SMILES,PHOSPHO1 inh,H9c2 protect,M18AAP inhibitor,ALR inh,PfGluPho inh
Nc1ccc(NC(=O)c2cccs2)cc1,26,-8,-8,98*,-5
CCOC(=O)c1c(N)sc2c1CCN(CCc1ccccc1)C2,3,-8,29*,-17,3
O=C1CC(=O)CC(c2ccco2)C1,-6,-11,28*,/,-11
Cc1ccccc1-c1cccc([C@@H]2C[C@H]3[C@H](CON3C)CN2S(=O)(=O)c2ccccc2C)c1,/,5,/,/,23
CCN(CC)c1ccc(N)cc1,/,-11,/,97*,51
O=C(CCC1N=C2c3ccccc3N=C(SCc3ccc(F)cc3)N2C1=O)NCc1ccco1 (stereo unspecified),-15,17,-1,-24,-7
NC1=NC2(CCCC2)n2c(nc3ccccc32)N1,32,4,-11,4,-9
O=C(CCn1nc(-c2ccccc2)c2ccccc2c1=O)N1CCN(c2ccccc2)CC1,-8,53*,0,15,-4
Cc1cc(O)cc(C)c1NS(=O)(=O)c1ccc2ccccc2c1,28,0,-6,79*,19
COc1ccc(OC)c(NC(=O)CSc2nc3[nH]c(=O)[nH]c(=O)c3s2)c1,/,4,/,/,-22
Cc1ccc(SCCc2cc[n+](CC(=O)c3ccccc3)cc2)cc1,12,-12,-6,67,34
COc1ccc(C2CCCCCN2C(=O)C2CCN(S(=O)(=O)c3ccc(C)cc3)CC2)cc1 (stereo unspecified),/,0,/,/,-14
